Experimental data from PubChem BioAssay AID588354 (The Scripps Research Institute Molecular Screening Center, 2011).
About 430 (0.12%) of roughly 360,000 compounds were called active. The full list was thinned out, with actives kept by preference. A number with no mark means an inactive call.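 Rule for the calls: active = inhibition above the campaign mean plus 3 SD, with each screening campaign given its own cutoff (cut at about 60% in these data); inactive = the rest.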

Biological target: Nuclear receptor coactivator 1 (Homo sapiens) (UniProt Q15788)
Test: SRC1 coactivator transcriptional activity inhibitors, primary screen, cell-based, luminescence (AID 588354);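 note: 0% = DMSO treated cells and 100% = gossypol at 36 µM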
Conditions: HEK293 GAL4-SRC1 luciferase reporter, at 3.6 µM, active compounds read high

Sequence of Nuclear receptor coactivator 1 (Homo sapiens) (Q15788 whole entry, looked up): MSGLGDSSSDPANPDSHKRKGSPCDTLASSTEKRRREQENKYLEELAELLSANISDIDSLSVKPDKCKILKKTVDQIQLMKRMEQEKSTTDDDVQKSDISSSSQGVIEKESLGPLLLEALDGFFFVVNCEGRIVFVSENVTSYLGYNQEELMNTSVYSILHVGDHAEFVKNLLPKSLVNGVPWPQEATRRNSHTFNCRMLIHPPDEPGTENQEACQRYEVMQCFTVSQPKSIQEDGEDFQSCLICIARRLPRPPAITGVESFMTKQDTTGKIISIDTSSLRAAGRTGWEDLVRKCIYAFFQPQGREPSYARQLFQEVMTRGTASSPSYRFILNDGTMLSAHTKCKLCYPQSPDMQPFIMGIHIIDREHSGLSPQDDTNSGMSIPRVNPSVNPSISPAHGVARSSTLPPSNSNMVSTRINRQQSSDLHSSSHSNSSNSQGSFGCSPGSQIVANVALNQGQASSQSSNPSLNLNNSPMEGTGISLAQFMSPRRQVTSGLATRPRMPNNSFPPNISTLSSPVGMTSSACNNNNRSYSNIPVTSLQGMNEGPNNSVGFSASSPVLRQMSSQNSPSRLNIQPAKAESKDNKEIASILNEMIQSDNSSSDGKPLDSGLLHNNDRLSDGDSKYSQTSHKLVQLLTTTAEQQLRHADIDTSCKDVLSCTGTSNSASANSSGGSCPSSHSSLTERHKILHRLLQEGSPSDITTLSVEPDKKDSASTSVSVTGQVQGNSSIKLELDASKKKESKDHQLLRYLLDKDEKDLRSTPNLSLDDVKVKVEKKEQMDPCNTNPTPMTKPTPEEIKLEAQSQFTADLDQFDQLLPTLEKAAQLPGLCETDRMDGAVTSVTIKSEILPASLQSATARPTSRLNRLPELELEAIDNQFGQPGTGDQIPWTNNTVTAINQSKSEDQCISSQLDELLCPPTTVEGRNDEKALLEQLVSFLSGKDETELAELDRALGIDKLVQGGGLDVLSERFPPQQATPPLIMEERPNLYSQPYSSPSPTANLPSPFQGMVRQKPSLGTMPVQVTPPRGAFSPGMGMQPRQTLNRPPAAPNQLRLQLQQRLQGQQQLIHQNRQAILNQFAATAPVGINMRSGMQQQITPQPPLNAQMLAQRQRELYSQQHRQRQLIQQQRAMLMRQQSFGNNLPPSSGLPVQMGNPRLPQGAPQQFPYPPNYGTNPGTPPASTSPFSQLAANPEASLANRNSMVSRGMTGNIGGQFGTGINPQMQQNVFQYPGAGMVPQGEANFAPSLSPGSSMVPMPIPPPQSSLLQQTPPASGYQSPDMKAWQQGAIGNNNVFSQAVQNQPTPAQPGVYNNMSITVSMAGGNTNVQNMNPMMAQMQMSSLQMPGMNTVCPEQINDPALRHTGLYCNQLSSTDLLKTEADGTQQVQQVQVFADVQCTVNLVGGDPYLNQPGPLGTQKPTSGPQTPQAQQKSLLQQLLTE

| Compound | inhibition |
| --- | --- |
| CO/N=C/c1cn(-c2ccc(Cl)cc2)nn1 | -12.7% |
| O=S(=O)(c1ccc(Cl)cc1)c1nc(-c2ccccc2F)oc1NCCN1CCOCC1 | -8.54% |
| CC(=O)NC1(c2ccc(F)cc2)CCN(C(=O)c2c(F)cccc2F)CC1 | -14.7% |
| CC(=O)NC1C(Oc2ccc(C=O)cc2)OC(COC(C)=O)C(OC(C)=O)C1OC(C)=O (centres undefined) | -13.2% |
| C=CCn1c(C)cc(C2=NNC(=NCC)SC2)c1C | 87.5% (active) |
| CC(C)Oc1ccc(/C=N/NC(=O)c2nnn(-c3nonc3N)c2CN(C)C2CCCCC2)cc1 | 7.06% |
| Cc1ccc(N2C(=O)CN=C2Nc2nc(C)cc(C)n2)cc1 | 0.5% |
| O=C(CCn1c(=S)[nH]c2cc3c(cc2c1=O)OCO3)NCc1ccc(Cl)cc1 | 10% |
| CCOC(=O)CC1COCCN1C(=O)c1cc(COc2ccc(F)c(F)c2)on1 (centres undefined) | -5.67% |
| O=c1ccc2c(-c3ccccc3S(=O)(=O)O)c3ccc(O)c(O)c3oc-2c1O | 13.4% |
| Cc1[nH]c(C)c(S(=O)(=O)N2CCC(C)CC2)c1C(=O)N1CCCC1 | 0.69% |
| O=C(CCCN=C1NS(=O)(=O)c2ccccc21)OCC(=O)c1ccc(F)c(F)c1 | -0.01% |
| CC(C)CN(C(=O)CSc1nncn1C)C1CCS(=O)(=O)C1 (centres undefined) | 14% |
| O=C(NCc1ccccc1Cl)C1CCCN1S(=O)(=O)c1ccc(F)cc1 (centres undefined) | -10.6% |
| Cc1nnc(C)c2c(C)n(N)c(C)c12 | 3.29% |
| CCn1c(SCC(=O)N2CCCC2=O)nc2ccccc21 | 16.1% |
| O=C(Nc1cc(-c2nc3ncccc3o2)ccc1Cl)c1ccco1 | -8.08% |
| O=C(c1ccc(F)c(S(=O)(=O)N2CCOCC2)c1)N(CCc1ccccc1)Cc1ccccc1 | -1.71% |
| COc1cc2c3c(c1)/C(=C1/SC(=S)NC1=O)C(=O)N3C(C)(C)C=C2C | -18% |
| CCOc1ccc(S(=O)(=O)N2CCC(C(=O)NCC(=O)Nc3cccc(Cl)c3C)CC2)cc1 | -15% |
| O=C(CC(O)(C(F)(F)F)C(F)(F)F)Nc1ccc(Cl)c(Cl)c1 | 71.9% (active) |
| CCOc1cc(CNCc2ccccn2)ccc1OCC(=O)NC(C)(C)C | 10.8% |
| Cc1cccc(C)c1Cn1c(C)c(C(=O)NCc2cccc(Cl)c2)sc1=O | -0.2% |
| CC1=CC(C)(C)Nc2ccc(OC(=O)CN3C(=O)C4CCCCC4C3=O)cc21 (centres undefined) | -14.7% |
